According to PubChem BioAssay (NCI):
The panel holds about 83,000 compounds, 20% with a hit somewhere; the sample as a whole holds those more often.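 In brief: 96-well plates, 48 h treatment, single concentration, percent growth endpoint.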 Values without a mark were called inactive. Activity calls are given as the source filed them. The calls were made as follows: active = growth percent below 10; inactive = the rest.

Assays:
Assay in all cases: NCI-60 one-dose screen, 48 h (100 = growth as untreated, 0 = no growth, -100 = all killed)
Settings in all cases: 10 µM unless noted
[1] = tested on: SR leukemia
[2] = tested on: RPMI-8226 leukemia
[3] = tested on: OVCAR-8 ovarian
[4] = tested on: OVCAR-4 ovarian
[5] = tested on: SK-OV-3 ovarian
[6] = tested on: IGROV1 ovarian
[7] = tested on: OVCAR-3 ovarian
[8] = tested on: HS 578T breast
[9] = tested on: NCI/ADR-RES ovarian
[10] = tested on: BT-549 breast
[11] = tested on: MDA-MB-435 melanoma
[12] = tested on: SW-620 colon
[13] = tested on: MCF7 breast
[14] = tested on: HCT-116 colon
[15] = tested on: HCC-2998 colon
[16] = tested on: KM12 colon
[17] = tested on: T-47D breast
[18] = tested on: OVCAR-5 ovarian

Row | Compound | growth [1] | growth [2] | growth [3] | growth [4] | growth [5] | growth [6] | growth [7] | growth [8] | growth [9] | growth [10] | growth [11] | growth [12] | growth [13] | growth [14] | growth [15] | growth [16] | growth [17] | growth [18]
1 | COC(=O)c1ccc2[nH]c(O)c(C(=Nc3ccc(N(C)C(=O)CN4CCN(C)CC4)cc3)c3ccc([N+](=O)[O-])cc3)c2c1 | 5.48% (active) | 31% | 37% | 46.9% | 22.5% | 19.1% | 53.6% | 27.6% | 104% | 49.1% | 49.9% | 54.7% | 30.6% | 20.4% | 66.7% | 16.2% |  | 
2 | N#Cc1ccc(OCc2nc(N)nc(N)c2-c2ccc(Cl)c(Cl)c2)cc1 | 26% | 67.7% | 19.5% | 98.6% | 38.5% | 24.3% |  |  | 38.9% | 34.2% | 15.9% | 21.8% | 15.2% | 11.9% | 40.4% | 43.2% | 82.2% | 
3 | Cc1ccc(S(=O)(=O)N/N=C2\CC3CCC2C3)cc1 (configuration not stated) | 103% | 104% | 102% | 115% | 93.9% |  | 113% |  | 119% | 107% | 103% | 106% | 97% | 103% | 120% | 105% |  | 
4 | CCCC(CCC)Oc1ccc(CCCC2=C(O)c3ccccc3C(=O)C2=O)cc1 | 38.9% | 22.5% | 34.2% | 25.1% | 37.5% | 46.7% | 40.8% | 34.6% | 28.7% |  | 37.4% | 28.1% | 29% | 16.7% | 13.4% | 23.7% | 65.4% | 
5 | CC([C@H]1CC=C2C3CCC4=C[C@@H](N(C)C)CC[C@]4(C)C3CC[C@@]21C)N(C)C (some centres not stated) | 71.5% |  | 85.3% | 8.25% (active) | 80.3% | 50.8% | 42% | 61% | 68.8% | 90.5% | -67.5% (active) | 9.89% (active) | 34.9% | -57% (active) | 49.6% | 30.6% | 29.1% | 86.3%
6 | Nc1ccc(N=Nc2ccccc2)c2cc(S(=O)(=O)O)ccc12 | 95.8% | 103% | 96.5% | 107% | 97.8% |  | 108% | 104% | 101% | 114% | 108% | 106% | 86.5% | 104% | 103% | 103% | 97% | 
7 | Clc1ccc(N/N=C(\c2ccccc2)c2ccccn2)nc1 | 1.95% (active) | 4.95% (active) | 11.3% | 30.7% | 12.5% | 12.7% | 12.3% | 34.1% | -12.9% (active) | 16.7% | 26.6% | 27.2% | 3.62% (active) | 2.71% (active) | 35.9% | 21.7% |  | 
8 | CCCCCCCCCCCCCCCCCC1=NCCN1CCNC(C)=O | 19.3% | 91% | 98.2% | 95.2% | 107% | 91.1% |  | 110% | 98.2% | 99.1% | 103% | 107% | 79.2% | 69.1% | 92.3% | 73.4% | 85.8% | 
9 | CC(C)(CNC1CCCCC1)OC(=O)c1ccccc1 | 106% | 106% | 101% | 110% | 106% | 106% | 102% |  | 103% | 99.7% | 107% | 110% | 107% |  | 111% | 102% | 104% | 
10 | C=C(C)[C@@H]1CC[C@]2(COC(=O)c3ccccc3C(=O)O)CC[C@]3(C)[C@H](CC[C@@H]4[C@@]5(C)CCCNC(C)(C)[C@@H]5CC[C@]43C)[C@@H]12 | 6.59% (active) | 23.3% | 70.5% | 57.3% |  | 54.5% | 68% | 78.5% | 89.7% | 72.6% |  | 70.5% | 26.3% | 32.2% | 72.1% |  |  | 
11 | COc1ccc(/C=N/c2cc(C(C)(C)C)nn2-c2ccccc2)cc1 | 78.4% |  | 97% | 109% | 101% | 125% | 125% | 107% | 118% | 128% | 95.5% | 101% | 88.8% | 92.8% | 132% | 104% | 85.8% | 113%
12 | N=C(N)c1ccc(-c2ccc(-c3ccc(F)cc3)s2)cc1 | -24.2% (active) |  | -28.4% (active) | -70.8% (active) | -80% (active) | -69.8% (active) | -92.4% (active) | -59.4% (active) | -77.1% (active) | -19.9% (active) | -99.2% (active) | -87.9% (active) | -83.5% (active) | -83.3% (active) | -77.5% (active) | -87.3% (active) | -57.5% (active) | -87.4% (active)
13 | CCCC[N+](C)(N)CCCC | 92.1% |  | 99.2% | 108% | 102% | 119% | 113% | 115% | 119% | 90.9% | 102% | 101% | 97.7% | 97.7% | 111% | 105% | 87.9% | 103%
14 | O=C(O)CS(=O)c1ccc(Cl)cc1 (configuration not stated) | 84.9% | 116% | 99% | 114% | 107% | 115% | 115% |  | 109% | 99.8% | 102% | 106% | 101% |  | 97.1% | 103% | 101% | 
15 | O=C(Nc1ccc(-n2cc(-c3ccncc3)c(-c3ccc(Cl)c(O)c3)n2)cc1)c1cc(Cl)cc(Cl)c1 | 15.8% |  | 58.5% | 91.8% | 54.9% | 63% | 85.6% | -14.5% (active) | 54.1% |  | 42.2% | 0.0883% (active) | 51.6% | 16.1% | 33% | 19.3% | 79.1% | 64.6%
16 | COc1cccc(NC(=O)NCCNc2nccc(-c3c(-c4ccc(F)cc4)nc4sccn34)n2)c1 | 88.3% | 82.2% | 65.5% | 96% | 77.9% | 60.5% | 90.4% |  | 91.2% |  | 76.9% | 101% | 32% | 67.8% | 105% | 87.7% |  | 
17 | CC1(C)Oc2cc3oc(=O)ccc3cc2C[C@@H]1OCCOS(=O)(=O)c1ccc(C#N)cc1 | 107% | 91.9% | 92.7% | 88% |  | 100% | 96% | 89.7% | 96.1% |  | 94.9% | 89.3% | 82.3% | 110% | 103% |  |  | 
18 | O=c1c2c(c3ccccc3n1-c1ccccc1)NC(=S)NC2c1ccc(Cl)cc1 (configuration not stated) | 26% |  | 41.3% | 76% | 50.3% | 40.1% | 47.5% | -3.16% (active) | 78.3% |  | 30.4% | 57.1% | 60% | 16.1% | 35.7% |  | 67.4% | 45.5%
19 | CC(=O)/C(=C/c1ccc(-c2ccccc2)cc1)C(=O)c1ccccc1 | 5.97% (active) |  | 84.5% | 85.8% | 95.4% | 91% | 89.4% | 102% | 93.1% | 89.5% | 80.9% | 85.5% | 39.6% | 57.6% | 98.9% | 80.5% | 48.6% | 106%
20 | O=c1[nH]c(=S)[nH]c(O)c1/C=C1\C=Nc2ccccc21 | 5.51% (active) |  | 48.6% | 91.9% | 104% | 40.3% | 33.3% | 71.7% | 87.9% | 76.9% | 47.3% | 36.2% | 62.2% | 39.5% | 99.6% | 47.7% | 98.4% | 96%
